Results: PubChem BioAssay AID651909 (Vanderbilt Specialized Chemistry Center, 2012)
The source made the active and inactive calls. The rule behind the calls is not given here.

Biological target: Histone deacetylase 9 (Homo sapiens) (UniProt Q9UKV0)
Assay: inhibitors of recombinant human HDAC9 – biochemical, selectivity assay for E-cadherin restoration project, profiling panel (AID 651909)

Histone deacetylase 9 (Homo sapiens), sequence (Q9UKV0 whole entry, looked up): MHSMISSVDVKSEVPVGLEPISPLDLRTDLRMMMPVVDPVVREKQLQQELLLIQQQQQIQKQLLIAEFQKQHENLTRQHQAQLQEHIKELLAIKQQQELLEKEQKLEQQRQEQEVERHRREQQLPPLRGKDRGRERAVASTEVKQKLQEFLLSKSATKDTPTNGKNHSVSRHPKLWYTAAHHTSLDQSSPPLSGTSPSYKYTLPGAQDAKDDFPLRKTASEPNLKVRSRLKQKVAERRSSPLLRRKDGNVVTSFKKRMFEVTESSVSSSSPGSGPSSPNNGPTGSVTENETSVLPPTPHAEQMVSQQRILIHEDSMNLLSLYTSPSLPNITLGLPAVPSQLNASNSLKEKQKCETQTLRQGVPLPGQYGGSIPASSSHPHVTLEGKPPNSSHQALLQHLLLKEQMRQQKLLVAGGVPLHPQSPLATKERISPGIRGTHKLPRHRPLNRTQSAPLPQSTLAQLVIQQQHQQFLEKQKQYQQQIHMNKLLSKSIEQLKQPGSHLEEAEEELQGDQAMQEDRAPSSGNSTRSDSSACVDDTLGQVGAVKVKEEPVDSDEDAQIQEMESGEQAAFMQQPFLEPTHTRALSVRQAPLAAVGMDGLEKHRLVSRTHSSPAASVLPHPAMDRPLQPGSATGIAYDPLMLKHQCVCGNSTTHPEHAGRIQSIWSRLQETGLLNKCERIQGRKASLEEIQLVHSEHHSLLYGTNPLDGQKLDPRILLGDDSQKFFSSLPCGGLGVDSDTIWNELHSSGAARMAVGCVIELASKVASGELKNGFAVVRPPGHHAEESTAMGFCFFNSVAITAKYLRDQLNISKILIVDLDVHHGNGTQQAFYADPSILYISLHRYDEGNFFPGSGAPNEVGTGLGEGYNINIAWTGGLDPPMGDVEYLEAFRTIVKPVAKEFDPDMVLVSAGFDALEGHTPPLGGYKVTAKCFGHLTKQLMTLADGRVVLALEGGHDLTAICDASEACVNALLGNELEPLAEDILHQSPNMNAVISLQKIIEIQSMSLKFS

## O=C(NCCCNC(=O)c1ccc[nH]c1=O)c1cc(-c2ccccc2)on1
  outcome: inactive
